Measurements from PubChem BioAssay (Tox21).
Several values for one entry are separate records, joined by “and”; a condition that tells them apart may be missing. Identical values can stand only once. Results filed as inconclusive are left out. A call without a number means that no potency is given here. Activity calls are given as the source filed them. Calls follow the shape of the dose curve; as a rule, active = well fitted inhibition curve with a large enough effect in the repeat runs; inconclusive = weak or mixed curves; inactive = no such curve, though single readings can be large or run the other way.

Test: qHTS assay to identify small molecule antagonists of the thyroid receptor (TR) signaling pathway (AID 743065); also: nearly all actives have a fitted effect of over 55% in size
Settings: GH3.TRE-Luc, T3-stimulated luciferase inhibition, 23.5 h; series mostly up to 70.3 µM
Source text: U.S. Tox21 Program National Center for Advancing Translational Sciences [NCATS] NIH Chemical Genomics Center [NCGC] U.S. Environmental Protection Agency [EPA] National Institutes of Environmental Health Sciences [NIEHS] National Toxicology Program [NTP] U.S. Food and Drug Administration [FDA] Tox21 Assay Overview: Thyroid receptor (TR), a nuclear hormone receptor, plays an important role in development, proliferation, differentiation, metabolism, brain function, and cardiovascular system. […] To profile the Tox21 10K compound library in TR signaling, a cell-based GH3-TRE-Luc assay (GH3.TRE-Luc cell line, developed by the laboratory of Dr. Albertinka J. Murk, Wageningen University) was used to measure the inhibition of TR. GH3 (rat pituitary tumor) cells stably expressing a TR activity sensor consisting of two TR response elements and a luciferase reporter gene.
Tox21 Assay Protocol Summary: GH3.TRE-Luc cells were dispensed at 1500 cells/4 uL/well into 1536-well white solid bottom plates using a Multidrop Combi dispenser (Thermo Fisher Scientific Inc., Waltham, MA). After the assay plates were incubated at 37 C for 4 hours, 23 nL of library compound or DMSO controls was transferred to the assay plates by a pintool station (Kalypsys, San Diego, CA), followed by addition of 1 ul of T3 (1 nM, final concentration in the wells) to stimulate TR transactivation. The assay plates were incubated at 37 C for 23.5 h, and then 1 uL of CellTiter-Fluor reagent (Promega, Madision, WI) of measuring cytotoxicity was added to each well using a Bioraptr Flying Reagent Dispenser (FRD) workstation (Beckman Coulter, Indianapolis, IN, USA). The plates were incubated at 37 C and 5% CO2 for additional 30 min, and fluorescence intensity was measured by a ViewLux plate reader (PerkinElmer, Shelton, CT). For measuring luciferase reporter gene activity, 4 uL of ONE-Glo Luciferase Assay reagent (Promega) was added to each well using a Bioraptr FRD (Beckman Coulter), followed by 30 min incubation at room temperature. The luminescence intensity of plates was recorded by a ViewLux plate reader (PerkinElmer, Shelton, CT).
Potency is read from the fitted curve at half-maximal effect.

SMILES	Potency	activity, negative = inhibition
O=C(/C=C/c1ccc(O)c(O)c1)O[C@@H](C(=O)O)[C@@H](OC(=O)/C=C/c1ccc(O)c(O)c1)C(=O)O	inactive	–
Cc1nc(-c2ccc(Cl)cc2)oc1COC(C)(C)C(=O)O	inactive	–
C=C(CC)C(=O)c1ccc(OCC(=O)O)c(Cl)c1Cl	26.6 µM (active) and 54.1 µM (active)	–
Cc1ccc(C)cc1	inactive	–
CCCCN(CCCC)CC(O)c1cc(Cl)cc2c1-c1ccc(Cl)cc1/C2=C/c1ccc(Cl)cc1 (stereo not given)	29.8 µM (active)	–
NC(=O)c1cccc([N+](=O)[O-])c1	inactive	–
CC(=O)c1ccc(C(C)=O)cc1	inactive	–
CC1=Nc2ccccc2C1(C)C	inactive	–
CC(C)OC(=O)C(O)(CC(=O)O)CC(=O)O	inactive	–
CC(=O)CC(=O)Nc1ccc(S(=O)(=O)O)cc1	inactive	–
Cc1ccc(-c2ccccc2)cc1	inactive	–
O=C1C(c2[nH]c3ccc(S(=O)(=O)O)cc3c2O)=Nc2ccc(S(=O)(=O)O)cc21	inactive	–
O=[N+]([O-])c1cccc(C(F)(F)F)c1	inactive	–
OCCN1CCN(CCCN2c3ccccc3Sc3ccc(C(F)(F)F)cc32)CC1	6.68 µM (active)	–
COc1cc(C)ccc1O	inactive	–
CCN1C(=O)c2ccccc2C1Nc1ccc(OCCN2CCCCC2)cc1 (stereo not given)	inactive	–
C=Cc1ccccc1C=C	inactive	–
CC[N+](CC)(CC)CCOc1ccc(/C=C/c2ccccc2)cc1	29.8 µM (active)	–
OC/C=C/CO	inactive	–
CCCNCCC	inactive	–

SMILES	Potency	activity, negative = inhibition
Cc1nc2n(c(=O)c1CCN1CCC(c3noc4cc(F)ccc34)CC1)CCCC2	inactive	–
CN(C)Cc1ccccc1O	inactive	–
CC(C(=O)O)c1ccc2c(c1)[nH]c1ccc(Cl)cc12 (stereo not given)	inactive	–
C#CC1(O)CC[C@H]2[C@@H]3CCC4=CCCC[C@@H]4[C@H]3CC[C@@]21C (stereo not given in full)	30.6 µM (active)	–
CCCCCCCCCCCCCCCC[N+](C)(C)CC	4.22 µM (active) and 6.13 µM (active)	–
CCc1ccc(Br)cc1	inactive	–
COc1cccc2c1C(=O)c1c(O)c3c(c(O)c1C2=O)C[C@@](O)(C(C)=O)C[C@@H]3O[C@H]1C[C@H](N)[C@H](O)[C@H](C)O1	596 nM (active) and 154 nM (active)	–
FC(F)(F)c1cccc(Cl)c1	inactive	–
CCCCCCCCCCOC(=O)c1ccccc1C(=O)OCCCCCCCC	inactive	–
CCCCCc1ccc(Cl)cc1	inactive	–
CCCCCCCCCCCC(=O)OCC(C)OC(=O)CCCCC(=O)O (stereo not given)	inactive	–
CCCCC(CC)CN1CN(CC(CC)CCCC)CC(C)(N)C1 (stereo not given)	inactive	–
CCCCCCCC/C=C\CCCCCCCCN	inactive	–
CCCCCCCCCCC[C@@H](C[C@@H]1OC(=O)[C@H]1CCCCCC)OC(=O)[C@H](CC(C)C)NC=O	inactive	–
Cc1cccc(C(=O)O)c1O	inactive	–
CC(C)(C)CC(C)(C)c1ccc(Nc2ccc(C(C)(C)CC(C)(C)C)cc2)cc1	–	9.26% [at 8.44 µM] (inactive)
O=C1CCCCCCCCCCCCCCCO1	inactive	–
O=C(/C=C/c1ccccc1)OC/C=C/c1ccccc1	inactive	–
CC(C)CCCCCOC(=O)CCS	inactive	–
CN(C)C(=O)COC(=O)Cc1ccc(OC(=O)c2ccc(N=C(N)N)cc2)cc1	inactive	–
